Screens deposited in PubChem BioAssay by National Center for Advancing Translational Sciences (NCATS).
This is one part of a sample in which hits are shown more often than they occur.
Pf Dd2 growth: Plasmodium falciparum Dd2 growth inhibition; 4.3% of 120,000 active; Potency, µM (highest dose often 28.9 µM), for the others: at the highest dose activity, negative = inhibition, most hits filed as inhibitors; AID 1347417; P. falciparum Dd2 growth, SYBR Green, 72 h; active means well fitted inhibition curve with a large enough effect;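 further: plate controls were DMSO vehicle for no effect and reference drug for full effect; nearly all actives have a fitted effect of over 65% in size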
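Infected erythrocytes (Dd2, 0.3% parasitemia, 2.5% hematocrit final) are added to compound in RPMI-1640/Albumax II medium, grown 72 h at 37C in low oxygen, then lysed with saponin/Triton-X containing SYBR Green and read by fluorescence.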
An asterisk follows results filed as active; i = inactive; [ ] = remark or other dose. Potency means the concentration at half of the fitted maximal effect.

SMILES	Pf Dd2 growth
O=C(c1cccc(F)c1)N1CCOc2ccc(CN3CCc4ccccc4C3)cc2C1	7.9µM*
COc1ccc(C(=O)NC2CCN(C(=O)N3CC4CC(C3)[C@H]3CCCC(=O)N3C4)CC2)cc1 (stereo partly drawn)	-4%
Cc1ccc2[nH]c(=O)c(CCC(=O)NC3CCN(Cc4ccccc4)CC3)cc2c1	7.1µM*
CCCN1CCN(CCCNC(=O)Cn2c(-c3cccs3)cc3cc(Cl)ccc32)CC1	8.9µM*
COCCn1c(=O)c2c(n1Cc1ccccc1)CN(Cc1ccc(C(C)C)cc1)CC2	-10%[44.1 µM]
COc1ccc(-c2nc(C3CC(=O)N(c4ccc(F)c(Cl)c4)C3)no2)c(OC)c1 (stereo not drawn)	46%
COC[C@@H]1CN(C(=O)c2ccn[nH]2)C[C@H]1c1ccncc1	0%
CSc1ccccc1OCc1cc(C(=O)NCCN2CCCCC2CO)no1 (stereo not drawn)	11µM*
COc1ccc(C(=O)NCCn2cc(SCC(=O)Nc3ccc(F)cc3)c3ccccc32)cc1	i
CN(C)c1nccnc1OC1CCN(C(=O)CCCc2ccccc2)C1 (stereo not drawn)	-23%
Cc1ccc(-c2noc([C@@H]3Cc4nc[nH]c4CN3Cc3ccccc3)n2)cc1	10µM*
Cc1nn(C)c2nc(-c3ccccn3)nc(NCc3ccc4c(c3)OCO4)c12	8.9µM*
COCC(=O)N[C@H]1C[C@@H](CO)N(Cc2ccsc2)C1	-1%
O=C(Nc1ccc([C@H]2OCC(=O)N(Cc3ccc(F)cc3)[C@@H]2CO)cc1)C1CCC1	i
O=C(CCc1ccccc1)N1CCC2(CC1)CC(O)CCO2 (stereo not drawn)	0%
O=C1c2c(nc(COc3cccc(Cl)c3)n2Cc2ccccc2)NCCN1CC1CC1	-30%[44.1 µM]
Cc1cccc(C2CC(=O)Nc3cc4c(cc32)OCO4)c1 (stereo not drawn)	-2%
COc1cc(-c2nc(-c3c(C)noc3C)cc3c2cc(C)n3C)ccn1	-5%[44.1 µM]
Cc1nn(-c2ccc(C(F)(F)F)cc2)c(C)c1[C@@H]1C=C[C@@H](NC(=O)CCC(=O)O)C1	i
COc1cc(-c2nc(CN3CCSCC3)c(C)o2)ccc1F	-13%
COc1ccccc1-c1nc(C(=O)N2CCCC2)n2ccncc12	10µM*
O=C(Cc1ccsc1)NC1CCc2nnc(C3CC3)n2CC1 (stereo not drawn)	3%
O=C1Nc2ccccc2CNC12CCN(CC1CCCC1)CC2	-18%
O=C(NCCc1csc(-c2ccncc2)n1)C1CNCCO1 (stereo not drawn)	-5%
CC(C)(C)c1ccccc1NC(=O)CSc1nc(-c2cccs2)cc(C(F)(F)F)n1	i
SMILES	Pf Dd2 growth
COc1ccc(-c2cc(C[C@@H]3CC[C@H](O)[C@@H](CNC(=O)Nc4ccccc4)O3)no2)cc1	i
O=C(CC[C@@H]1CNC(=O)[C@@H]2C[C@H](NCc3ccc(CO)o3)CN12)NCc1ccc(F)cc1	21%
O=C(NC1CC1)c1cc2n(n1)CCCN(C(=O)c1ccccc1-c1ccccc1)C2	-15%
CCOc1ccccc1C1C(C(N)=O)=C(C)Nc2nc(-c3ccccc3Cl)nn21 (stereo not drawn)	-8%
Cc1c(NC(=O)CCc2cc3n(n2)CCNC3)c(C)n(C)c(=O)c1C(N)=O	-7%
C=CCN(C)C(=O)C[C@@H]1c2nc(NC(=O)c3ccc(OC)cc3)sc2C[C@@H]2[C@](C)(CO)[C@H](O)CC[C@]21C	-6%
CSc1nc(Nc2cccc(C)c2)c(C#N)c(-c2ccccc2)n1	2%
COc1ccccc1OCC(=O)c1ccc2c(c1)N(CCCC(=O)N1CCOCC1)C(=O)CO2	i
COC(=O)[C@@H](Cc1c[nH]c2ccccc12)NC(=O)[C@H]1CNCCN1S(=O)(=O)c1ccccc1	i
COc1ccccc1-c1cc(C(=O)N2CCCC2)nn2cccc12	0%
O=C(Nc1cc(F)cc(F)c1)N1CCC(Oc2ncccc2C(=O)N2CCCCC2)C1 (stereo not drawn)	i
CCN1C(=O)CCN(S(=O)(=O)CC)CC12CCOCC2	7%
CC1(C(=O)N2CCCC2C(=O)Nc2cccc(-n3cccn3)c2)CC1 (stereo not drawn)	-10%
O=C1c2c(nc(COc3ccc(F)cc3)n2Cc2ccccc2)NCCN1CCOc1ccccc1	5.6µM*
Cc1cnc(C(=O)NC2C[C@H]3CC[C@@H](C2)N3C(=O)c2ccc(C)s2)cn1 (stereo partly drawn)	i
CCCCc1nc2cc(C(=O)N(C)Cc3ccc4nonc4c3)ccc2o1	i
COC(=O)CC1c2cc(OC)c(OC)cc2CCN1C(=O)Nc1ccc(C)cc1Cl (stereo not drawn)	i
CCNC(=O)N(C1CC1)C1CCOC2(CCN(C(=O)Cc3cccc(F)c3)CC2)C1 (stereo not drawn)	-13%
COCCC(=O)N1CCCCCCNC(=O)[C@@H]2C[C@@H](c3nc(-c4cccnc4)no3)C[C@@H]21	i
COc1ccc(N2CCN(C(=O)CSc3n[nH]c(-c4ccccc4)n3)CC2)cc1	6%
COc1ccc(CN2CCC3(C2)C(=O)N(Cc2ccccc2)c2ccccc23)cc1 (stereo not drawn)	i
Cc1ccc(OCC(=O)NCCC2CCN(C(=O)Nc3ccccc3C)CC2)cc1	-19%
O=C(c1ccncc1)N1CCC(N2C(=O)C3(CCCCC3)C2c2ccncc2)CC1 (stereo not drawn)	-5%
O=C(Cc1ccccc1)NCC1CN(Cc2ccncc2Cl)CC12CN(c1ccccc1)C2 (stereo not drawn)	11µM*
COCCOC1CCOC2(CCN(C(=O)c3ccsc3)CC2)C1 (stereo not drawn)	-16%
SMILES	Pf Dd2 growth
O=C(c1c(F)cccc1F)N1CCCC2(C1)NC(=O)N(Cc1cccc(Cl)c1)C2=O (stereo not drawn)	39%
CCOc1ccc(CCNC(=O)Cn2ccn3nc(-c4ccccc4)c(CO)c3c2=O)cc1OCC	-8%
O=C1CCN(S(=O)(=O)c2ccccc2)CCCC(C(=O)NCCc2ccccc2)CCN1 (stereo not drawn)	-1%
COc1ccccc1NC(=O)N1CCc2cc(OC)c(OC)cc2C1CNC(=O)c1ccco1 (stereo not drawn)	7.1µM*
Clc1ccc(CNc2nc(-c3ccccc3)no2)cc1	11µM*
O=C(c1ccccc1)N1CCc2nc(C3CC3)nc(-c3ccc(O)cc3)c2CC1	-2%
O=C(COc1cccnc1)N[C@@H]1[C@@H]2CCO[C@@H]2[C@@H]1C1CCCC1	-5%
O=C(NC1CCCC1)C1CCCN(c2nc(-c3ccccc3)nc3c2CCC3)C1 (stereo not drawn)	-25%
COc1ccc(NC(=O)Cn2nc3n(c2=O)CCCC3)cc1OC	41%
O=C(NC[C@H]1O[C@@H](CC(=O)N2CCN(c3ccc(F)cc3)CC2)[C@H](O)[C@@H]1O)c1cccc(F)c1	-13%
O=C(COc1ccc(F)cc1)N1CCCC(c2noc(COc3ccccc3)n2)C1 (stereo not drawn)	6.3µM*
COc1cc(NS(=O)(=O)c2cc(Br)cc3c2N(C(=O)C2CC2)CC3)cc(OC)c1	-18%
COCc1nc(C2CCCN(C(=O)c3ccc(C)cc3)C2)no1 (stereo not drawn)	39%
CC1=C(C(N)=O)C(c2cccc(C)c2)n2nc(-c3ccc(Cl)cc3)nc2N1 (stereo not drawn)	4%
Cc1noc([C@H]2CCN(C(=O)Nc3ccccc3F)C[C@H]2NC(=O)C2CC2)n1	i[5.79 µM]
CCCC1(CO)CCCN(Cc2nnc(-c3cccc(F)c3)o2)C1 (stereo not drawn)	i
CCOCC(=O)N1CCN(C(=O)N2CC3CC(C2)[C@H]2CCCC(=O)N2C3)CC1 (stereo partly drawn)	-4%
Cc1ccc(C)c(N2CCN(CCCNC(=O)Cn3ncc4c5ccccc5n(C)c4c3=O)CC2)c1	-26%
CCOc1ccccc1NC(=O)N1CCCC(Cc2ncc(C)n2C(C)C)C1 (stereo not drawn)	1.8µM*
O=C1COCCN1c1cc(-c2ccccc2Oc2ccccc2)cn2cncc12	i
CO[C@H]1[C@H](NC(=O)C2CCN(C(C)=O)CC2)c2ccccc2C12CCNCC2	-9%
